Measured values from paper PMC7862700, “An all-to-all approach to the identification of sequence-specific readers for epigenetic DNA modifications on cytosine”.

Columns and labels:
Test in all cases: DAPPL (digital affinity profiling via proximity ligation, sequencing); 10 mM Tris-HCl pH 7.5, 50 mM NaCl, 1 mM DTT, 4% glycerol, room temperature, 30 min; GST-TFs on glutathione beads, 16-mer random dsDNA library, 0.1% formaldehyde crosslink after washing; high values mean tight binding
Settings in all cases: protein: recombinant; tags: N-terminal GST; dsDNA, one strand shown
[1] = target: T1, GABPA (Homo sapiens, UniProt Q06546 1-454)
T1 sequence: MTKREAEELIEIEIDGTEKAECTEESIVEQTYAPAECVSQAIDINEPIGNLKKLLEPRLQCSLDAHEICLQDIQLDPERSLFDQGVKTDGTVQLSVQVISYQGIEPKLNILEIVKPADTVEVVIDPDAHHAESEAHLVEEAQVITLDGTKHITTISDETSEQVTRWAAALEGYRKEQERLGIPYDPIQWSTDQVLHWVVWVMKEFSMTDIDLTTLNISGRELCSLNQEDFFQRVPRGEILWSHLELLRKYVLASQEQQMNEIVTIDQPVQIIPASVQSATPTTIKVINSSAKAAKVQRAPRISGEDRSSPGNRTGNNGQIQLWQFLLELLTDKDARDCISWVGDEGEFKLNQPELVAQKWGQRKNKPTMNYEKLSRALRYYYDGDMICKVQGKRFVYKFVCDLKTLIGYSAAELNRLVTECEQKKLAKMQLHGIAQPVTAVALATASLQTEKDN
How it was run: (§1)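 A tag-only sample was pooled with DNA-barcoded human transcription factors that had been expressed in yeast as GST fusions and captured on glutathione beads. The pools were incubated for 30 min at room temperature with 200 nmole of a random double-stranded 16-mer DNA library in Tris/NaCl/DTT/glycerol buffer, then washed, crosslinked with 0.1% formaldehyde, proximity-ligated (BsaI/T4 ligase, 1 h, 37 °C), PCR-amplified and sequenced on an Illumina NextSeq500. Binding signal is each hexamer's read frequency for a factor divided by its frequency for the tag-only sample.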

[2] = target: T2, ERG (Homo sapiens, UniProt P11308 1-479)
T2 sequence: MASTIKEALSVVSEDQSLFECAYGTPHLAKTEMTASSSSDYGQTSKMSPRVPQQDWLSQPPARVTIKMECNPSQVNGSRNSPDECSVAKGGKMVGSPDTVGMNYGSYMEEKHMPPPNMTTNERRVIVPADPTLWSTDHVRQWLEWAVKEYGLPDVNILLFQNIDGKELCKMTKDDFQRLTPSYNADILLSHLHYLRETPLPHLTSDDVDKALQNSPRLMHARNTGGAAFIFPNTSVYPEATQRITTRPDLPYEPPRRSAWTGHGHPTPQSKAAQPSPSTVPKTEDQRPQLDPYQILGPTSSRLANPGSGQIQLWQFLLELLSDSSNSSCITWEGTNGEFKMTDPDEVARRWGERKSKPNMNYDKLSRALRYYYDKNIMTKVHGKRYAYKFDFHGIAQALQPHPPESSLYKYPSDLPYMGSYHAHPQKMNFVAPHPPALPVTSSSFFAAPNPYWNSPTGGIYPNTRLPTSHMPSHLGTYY
How it was run: as §1

[3] = target: ELF1 (Homo sapiens, UniProt P32519 1-619)
Chain of ELF1 (P32519 whole entry): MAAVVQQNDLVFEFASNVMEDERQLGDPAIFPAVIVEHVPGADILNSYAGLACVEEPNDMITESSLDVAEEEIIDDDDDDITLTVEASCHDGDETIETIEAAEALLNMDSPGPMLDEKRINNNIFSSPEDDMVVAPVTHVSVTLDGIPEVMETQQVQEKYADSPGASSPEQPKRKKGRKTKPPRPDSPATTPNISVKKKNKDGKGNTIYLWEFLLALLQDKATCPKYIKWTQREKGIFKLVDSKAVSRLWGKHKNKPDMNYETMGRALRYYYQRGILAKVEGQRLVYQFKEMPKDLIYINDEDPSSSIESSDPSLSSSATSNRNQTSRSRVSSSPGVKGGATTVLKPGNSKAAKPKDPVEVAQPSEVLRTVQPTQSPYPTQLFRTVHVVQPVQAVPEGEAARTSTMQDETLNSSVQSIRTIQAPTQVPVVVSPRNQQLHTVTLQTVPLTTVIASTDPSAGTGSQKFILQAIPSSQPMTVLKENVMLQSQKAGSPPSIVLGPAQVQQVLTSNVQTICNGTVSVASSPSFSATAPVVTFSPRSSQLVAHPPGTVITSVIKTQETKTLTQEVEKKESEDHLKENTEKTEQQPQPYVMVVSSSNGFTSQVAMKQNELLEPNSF
How it was run: as §1

[4] = target: T3, EHF (Homo sapiens, UniProt Q9NZC4 1-300)
T3 sequence: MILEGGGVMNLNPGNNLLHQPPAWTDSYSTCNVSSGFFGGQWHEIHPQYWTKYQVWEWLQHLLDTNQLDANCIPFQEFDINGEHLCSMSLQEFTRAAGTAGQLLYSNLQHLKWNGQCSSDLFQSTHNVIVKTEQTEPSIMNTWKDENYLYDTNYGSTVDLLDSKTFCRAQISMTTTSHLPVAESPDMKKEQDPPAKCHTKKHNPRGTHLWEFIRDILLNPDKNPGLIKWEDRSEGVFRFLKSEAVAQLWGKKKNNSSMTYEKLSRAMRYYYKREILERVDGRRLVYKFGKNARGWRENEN
How it was run: as §1

[5] = target: SPIB (Homo sapiens, UniProt Q01892 1-262)
Chain of SPIB (Q01892 whole entry): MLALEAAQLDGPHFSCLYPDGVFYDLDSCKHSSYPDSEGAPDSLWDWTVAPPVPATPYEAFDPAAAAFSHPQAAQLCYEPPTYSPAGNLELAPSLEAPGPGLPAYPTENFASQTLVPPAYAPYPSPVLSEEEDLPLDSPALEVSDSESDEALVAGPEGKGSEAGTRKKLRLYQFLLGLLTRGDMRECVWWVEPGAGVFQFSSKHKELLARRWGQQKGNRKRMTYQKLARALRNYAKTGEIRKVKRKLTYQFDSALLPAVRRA
How it was run: as §1

[6] = target: T4, FEV (Homo sapiens, UniProt Q99581 1-238)
T4 sequence: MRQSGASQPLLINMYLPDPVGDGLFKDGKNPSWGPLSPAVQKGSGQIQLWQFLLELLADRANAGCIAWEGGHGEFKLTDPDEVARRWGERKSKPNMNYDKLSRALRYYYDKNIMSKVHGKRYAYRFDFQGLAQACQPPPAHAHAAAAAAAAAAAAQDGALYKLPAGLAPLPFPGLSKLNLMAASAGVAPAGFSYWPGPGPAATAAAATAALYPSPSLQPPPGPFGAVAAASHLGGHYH
How it was run: as §1

[7] = target: ETV5 (Homo sapiens, UniProt P41161 1-510)
Chain of ETV5 (P41161 whole entry): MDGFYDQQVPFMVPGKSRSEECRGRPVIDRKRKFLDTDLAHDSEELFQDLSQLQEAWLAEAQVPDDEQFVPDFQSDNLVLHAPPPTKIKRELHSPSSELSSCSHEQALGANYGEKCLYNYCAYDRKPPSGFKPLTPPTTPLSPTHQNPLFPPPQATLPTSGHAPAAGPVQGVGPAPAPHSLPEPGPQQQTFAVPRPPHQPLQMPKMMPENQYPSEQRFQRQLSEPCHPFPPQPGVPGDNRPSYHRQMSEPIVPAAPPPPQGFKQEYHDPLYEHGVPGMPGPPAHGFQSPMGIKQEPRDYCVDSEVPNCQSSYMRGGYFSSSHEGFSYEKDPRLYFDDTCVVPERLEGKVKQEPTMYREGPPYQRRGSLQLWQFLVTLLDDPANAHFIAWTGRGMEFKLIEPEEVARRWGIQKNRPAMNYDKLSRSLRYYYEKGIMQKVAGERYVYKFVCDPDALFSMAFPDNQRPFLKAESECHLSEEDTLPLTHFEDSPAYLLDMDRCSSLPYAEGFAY
How it was run: as §1

[8] = target: ELF4 (Homo sapiens, UniProt Q99607 1-663)
Chain of ELF4 (Q99607 whole entry): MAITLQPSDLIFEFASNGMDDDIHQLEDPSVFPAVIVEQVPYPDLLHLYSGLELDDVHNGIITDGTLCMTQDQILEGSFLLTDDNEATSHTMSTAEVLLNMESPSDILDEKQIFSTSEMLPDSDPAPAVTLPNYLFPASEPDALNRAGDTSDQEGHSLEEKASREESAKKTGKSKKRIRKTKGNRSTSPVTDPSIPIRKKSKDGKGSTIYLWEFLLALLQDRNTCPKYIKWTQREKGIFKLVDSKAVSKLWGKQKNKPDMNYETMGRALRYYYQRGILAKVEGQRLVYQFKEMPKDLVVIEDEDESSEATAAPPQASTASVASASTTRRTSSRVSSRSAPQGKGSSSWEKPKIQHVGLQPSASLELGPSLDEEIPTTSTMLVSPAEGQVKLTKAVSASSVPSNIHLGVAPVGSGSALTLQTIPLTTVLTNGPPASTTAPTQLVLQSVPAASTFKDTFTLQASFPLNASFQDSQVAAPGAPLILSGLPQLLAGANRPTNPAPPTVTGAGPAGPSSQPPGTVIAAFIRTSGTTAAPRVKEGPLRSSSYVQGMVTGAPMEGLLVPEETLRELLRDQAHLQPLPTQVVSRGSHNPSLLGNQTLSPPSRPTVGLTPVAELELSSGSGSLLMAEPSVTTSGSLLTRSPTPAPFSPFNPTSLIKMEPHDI
How it was run: as §1

[9] = target: T5, ETV2 (Homo sapiens, UniProt O00321 1-342)
T5 sequence: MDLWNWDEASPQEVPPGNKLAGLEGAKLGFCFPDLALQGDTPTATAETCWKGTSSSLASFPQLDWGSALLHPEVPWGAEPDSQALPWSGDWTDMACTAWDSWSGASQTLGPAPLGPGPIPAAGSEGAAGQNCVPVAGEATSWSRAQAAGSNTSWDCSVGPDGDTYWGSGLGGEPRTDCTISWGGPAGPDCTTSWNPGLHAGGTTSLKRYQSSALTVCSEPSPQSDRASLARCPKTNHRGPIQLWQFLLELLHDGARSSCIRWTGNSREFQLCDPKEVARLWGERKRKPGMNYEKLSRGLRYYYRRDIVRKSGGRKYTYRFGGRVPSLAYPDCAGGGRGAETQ
How it was run: as §1

[10] = target: T6, ELF3 (Homo sapiens, UniProt P78545 1-371)
T6 sequence: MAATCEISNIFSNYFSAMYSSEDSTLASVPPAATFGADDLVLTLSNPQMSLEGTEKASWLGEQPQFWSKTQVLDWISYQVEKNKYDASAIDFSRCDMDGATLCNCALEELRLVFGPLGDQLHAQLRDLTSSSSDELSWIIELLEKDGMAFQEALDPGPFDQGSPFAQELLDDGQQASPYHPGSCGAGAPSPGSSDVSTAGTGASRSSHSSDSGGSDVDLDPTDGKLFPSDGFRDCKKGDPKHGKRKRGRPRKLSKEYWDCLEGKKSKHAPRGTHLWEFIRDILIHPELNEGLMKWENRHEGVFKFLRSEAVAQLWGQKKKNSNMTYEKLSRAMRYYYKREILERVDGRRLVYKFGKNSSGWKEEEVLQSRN
How it was run: as §1

[11] = target: ETV1 (Homo sapiens, UniProt P50549 1-477)
Chain of ETV1 (P50549 whole entry): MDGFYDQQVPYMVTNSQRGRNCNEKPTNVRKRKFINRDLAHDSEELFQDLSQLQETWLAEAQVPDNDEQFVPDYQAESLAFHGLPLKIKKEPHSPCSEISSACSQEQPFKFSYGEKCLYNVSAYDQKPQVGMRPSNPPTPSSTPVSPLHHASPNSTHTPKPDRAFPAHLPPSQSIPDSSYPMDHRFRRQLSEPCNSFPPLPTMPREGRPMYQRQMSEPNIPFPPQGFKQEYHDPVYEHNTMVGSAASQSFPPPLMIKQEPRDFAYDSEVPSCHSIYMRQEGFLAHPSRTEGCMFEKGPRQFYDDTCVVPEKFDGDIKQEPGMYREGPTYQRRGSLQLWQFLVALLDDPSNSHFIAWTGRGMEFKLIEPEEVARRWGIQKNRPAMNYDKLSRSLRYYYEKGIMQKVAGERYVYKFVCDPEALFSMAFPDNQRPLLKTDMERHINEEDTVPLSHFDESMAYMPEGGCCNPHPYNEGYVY
How it was run: as §1

[12] = target: T7, ERF (Homo sapiens, UniProt P50548 1-548)
T7 sequence: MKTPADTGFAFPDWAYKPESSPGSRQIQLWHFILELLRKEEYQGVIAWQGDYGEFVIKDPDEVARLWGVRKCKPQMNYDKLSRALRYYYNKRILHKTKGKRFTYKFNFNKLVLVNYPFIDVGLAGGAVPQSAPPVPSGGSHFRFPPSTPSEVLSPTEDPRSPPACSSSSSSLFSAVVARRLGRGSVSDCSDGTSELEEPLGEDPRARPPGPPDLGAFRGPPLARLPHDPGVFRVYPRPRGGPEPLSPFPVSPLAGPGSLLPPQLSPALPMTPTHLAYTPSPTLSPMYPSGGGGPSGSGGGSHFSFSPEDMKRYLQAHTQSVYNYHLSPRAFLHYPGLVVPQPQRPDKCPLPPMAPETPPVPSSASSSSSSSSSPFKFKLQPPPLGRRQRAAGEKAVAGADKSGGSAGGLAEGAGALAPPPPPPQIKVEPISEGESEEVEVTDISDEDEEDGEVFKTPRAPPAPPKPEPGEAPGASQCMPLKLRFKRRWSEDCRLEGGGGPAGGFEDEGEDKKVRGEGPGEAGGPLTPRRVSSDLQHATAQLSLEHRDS
How it was run: as §1

[13] = target: T8, ETV3L (Homo sapiens, UniProt Q6ZN32 1-361)
T8 sequence: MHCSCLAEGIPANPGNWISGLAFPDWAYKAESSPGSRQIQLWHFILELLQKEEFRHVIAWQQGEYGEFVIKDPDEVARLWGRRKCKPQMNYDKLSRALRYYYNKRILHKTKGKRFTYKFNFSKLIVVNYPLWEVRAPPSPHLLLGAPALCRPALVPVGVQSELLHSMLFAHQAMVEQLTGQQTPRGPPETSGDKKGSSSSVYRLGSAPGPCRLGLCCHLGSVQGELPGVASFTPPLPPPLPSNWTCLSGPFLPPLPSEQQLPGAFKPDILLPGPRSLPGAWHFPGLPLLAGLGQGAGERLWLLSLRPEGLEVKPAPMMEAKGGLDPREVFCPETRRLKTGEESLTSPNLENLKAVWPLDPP
How it was run: as §1

[14] = target: T9, SPDEF (Homo sapiens, UniProt O95238 1-335)
T9 sequence: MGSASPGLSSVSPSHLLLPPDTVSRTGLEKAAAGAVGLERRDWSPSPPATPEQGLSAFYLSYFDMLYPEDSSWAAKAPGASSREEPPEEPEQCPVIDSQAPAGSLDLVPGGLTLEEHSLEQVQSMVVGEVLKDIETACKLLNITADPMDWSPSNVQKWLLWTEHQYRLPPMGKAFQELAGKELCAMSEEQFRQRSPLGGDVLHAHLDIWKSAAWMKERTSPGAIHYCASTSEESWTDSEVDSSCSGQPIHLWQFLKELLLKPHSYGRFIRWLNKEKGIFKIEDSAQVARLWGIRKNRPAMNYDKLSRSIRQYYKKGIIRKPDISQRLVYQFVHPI
How it was run: as §1

[15] = target: T10, ETV7 (Homo sapiens, UniProt Q9Y603 1-341)
T10 sequence: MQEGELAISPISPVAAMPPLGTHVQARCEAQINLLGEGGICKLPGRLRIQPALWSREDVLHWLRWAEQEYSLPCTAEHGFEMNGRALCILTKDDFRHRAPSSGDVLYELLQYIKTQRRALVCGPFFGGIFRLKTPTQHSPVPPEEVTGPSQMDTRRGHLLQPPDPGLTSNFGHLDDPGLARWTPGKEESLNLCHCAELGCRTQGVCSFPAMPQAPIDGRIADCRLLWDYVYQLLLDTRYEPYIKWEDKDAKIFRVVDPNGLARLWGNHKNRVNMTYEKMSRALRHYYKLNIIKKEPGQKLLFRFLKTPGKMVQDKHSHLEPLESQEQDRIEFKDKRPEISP
How it was run: as §1

[16] = target: T11, ETV3 (Homo sapiens, UniProt P41162-2 1-143)
T11 sequence: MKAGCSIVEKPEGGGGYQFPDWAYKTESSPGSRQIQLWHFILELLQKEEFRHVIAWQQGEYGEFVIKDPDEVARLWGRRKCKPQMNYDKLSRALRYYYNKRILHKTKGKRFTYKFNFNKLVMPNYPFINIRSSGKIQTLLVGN
How it was run: as §1

[17] = target: T12, ELK4 (Homo sapiens, UniProt P28324-2 1-405)
T12 sequence: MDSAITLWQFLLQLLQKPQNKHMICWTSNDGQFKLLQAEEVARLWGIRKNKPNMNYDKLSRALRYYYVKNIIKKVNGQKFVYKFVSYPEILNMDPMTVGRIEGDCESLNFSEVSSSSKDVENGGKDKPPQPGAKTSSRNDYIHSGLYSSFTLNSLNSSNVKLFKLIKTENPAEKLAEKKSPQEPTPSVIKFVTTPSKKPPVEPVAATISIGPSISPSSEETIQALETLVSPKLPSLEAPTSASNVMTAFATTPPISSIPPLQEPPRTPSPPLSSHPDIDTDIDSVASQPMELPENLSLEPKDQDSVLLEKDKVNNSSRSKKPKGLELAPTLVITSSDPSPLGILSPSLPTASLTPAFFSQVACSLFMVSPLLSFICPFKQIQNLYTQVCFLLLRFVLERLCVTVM
How it was run: as §1

| Sequence | binding signal [1] | binding signal [2] | binding signal [3] | binding signal [4] | binding signal [5] | binding signal [6] | binding signal [7] | binding signal [8] | binding signal [9] | binding signal [10] | binding signal [11] | binding signal [12] | binding signal [13] | binding signal [14] | binding signal [15] | binding signal [16] | binding signal [17] |
| --- | --- | --- | --- | --- | --- | --- | --- | --- | --- | --- | --- | --- | --- | --- | --- | --- | --- |
| ACTGGA | 1.12 fold enrichment (6-mer frequency, TF over GST control) | 1.08 fold enrichment (6-mer frequency, TF over GST control) | 1.03 fold enrichment (6-mer frequency, TF over GST control) | 1.02 fold enrichment (6-mer frequency, TF over GST control) | 1.03 fold enrichment (6-mer frequency, TF over GST control) | 1 fold enrichment (6-mer frequency, TF over GST control) | 1.09 fold enrichment (6-mer frequency, TF over GST control) | 1.1 fold enrichment (6-mer frequency, TF over GST control) | 1.17 fold enrichment (6-mer frequency, TF over GST control) | 1.1 fold enrichment (6-mer frequency, TF over GST control) | 1.06 fold enrichment (6-mer frequency, TF over GST control) | 1.03 fold enrichment (6-mer frequency, TF over GST control) | 1.02 fold enrichment (6-mer frequency, TF over GST control) | 1.02 fold enrichment (6-mer frequency, TF over GST control) | 1.01 fold enrichment (6-mer frequency, TF over GST control) | 1.05 fold enrichment (6-mer frequency, TF over GST control) | – |
| CGAAGG | 1 fold enrichment (6-mer frequency, TF over GST control) | – | – | 1.03 fold enrichment (6-mer frequency, TF over GST control) | – | – | 1.05 fold enrichment (6-mer frequency, TF over GST control) | – | – | – | – | – | – | – | – | – | 1.06 fold enrichment (6-mer frequency, TF over GST control) |
